Measured values: PubChem BioAssay AID2718 (Broad Institute, 2010)
Among all 320,000 compounds or so, about 480 (0.15%) were called active. Roughly 1% stayed inconclusive and do not appear here. Cut-off read from the data, not from the text of the source: active = inhibition above about 26% (passing the limit was not always enough); inconclusive = no clear call, values can overlap the other calls. The full list was thinned out, with actives kept by preference.

molecular target: Histone deacetylase 3 (Homo sapiens) (UniProt O15379); assay: inhibition of human HDAC3 enzyme activity – biochemical, fluorescence, cell-free homogeneous, primary screen (AID 2718); conditions: recombinant HDAC3, fluorogenic peptide/trypsin coupled, at 8.3 µM, stronger effect = higher value
Sequence (O15379 whole entry, looked up): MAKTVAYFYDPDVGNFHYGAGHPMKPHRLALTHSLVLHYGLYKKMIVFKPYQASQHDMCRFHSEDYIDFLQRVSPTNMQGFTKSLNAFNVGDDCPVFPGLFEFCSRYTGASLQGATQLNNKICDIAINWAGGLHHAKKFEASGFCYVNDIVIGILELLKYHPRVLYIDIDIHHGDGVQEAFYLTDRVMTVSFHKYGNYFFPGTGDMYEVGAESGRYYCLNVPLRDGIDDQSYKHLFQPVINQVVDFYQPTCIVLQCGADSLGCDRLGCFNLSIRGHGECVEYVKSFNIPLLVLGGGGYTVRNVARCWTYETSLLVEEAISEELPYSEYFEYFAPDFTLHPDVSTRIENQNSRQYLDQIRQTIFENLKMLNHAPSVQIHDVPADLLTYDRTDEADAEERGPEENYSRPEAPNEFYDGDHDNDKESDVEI

inhibition, inactive:
CCN(CC)CCCNC(=S)N(CCO)Cc1cc2cc3c(cc2[nH]c1=O)OCO3 3.65%
C[C@H]1CN([C@@H](C)CO)C(=O)Cc2cc(NS(C)(=O)=O)ccc2O[C@@H]1CN(C)CC1CC1 -7.37%
COc1ccc(S(=O)(=O)N(C)C[C@@H]2Oc3ccc(NC(=O)Nc4c(C)noc4C)cc3C(=O)N([C@H](C)CO)C[C@@H]2C)cc1 -1.76%
CN(C(=O)c1ccccc1)c1nccnc1C#N 2.83%
O=C(Nc1cc(S(=O)(=O)N2CCCCC2)ccc1Cl)C1COc2ccccc2O1 (stereo not drawn) -0.0794%
Cc1ccc(C(=O)N2CCC(n3nccc3NC(=O)Nc3cccc(F)c3)CC2)cn1 4.68%
COc1cc(OC)cc(C(=O)NCC(=O)OCC(=O)NC(C)CCc2ccccc2)c1 (stereo not drawn) -5.18%
Clc1ccc2nc(CSc3ccccc3)cn2c1 10.1%
CC(C)n1cnc2c(NCc3ccccc3)cc(N[C@@H](CO)Cc3ccccc3)cc21 11.4%
COc1ccc(N2C(=O)C(CC(=O)Nc3ccc(F)cc3)N(CCc3cccs3)C2=O)cc1 (stereo not drawn) -0.706%
C=CCC[C@@H](Cc1ccc(F)cc1)C(=O)OC[C@@H](C)NC(=O)[C@H](CC=C)CC(=O)N(CCO)Cc1ccccc1 2.58%
CCOC(=O)C1CCN(CC(=O)Nc2ccc(OC)c(S(=O)(=O)N3CCCCC3)c2)CC1 4.01%
CC[C@@H]1CCCCc2ccccc2[C@@H](C(=O)C[C@H](O)CC(C)=O)OC1=O -4.02%
Cc1cc(C)n(C(=O)CCNC(=O)c2ccccc2Cl)n1 -13.4%
O=C(CCNC(=O)c1ccc(Br)cc1)NCC(c1ccco1)N1CCCCC1 (stereo not drawn) 2.98%
Cc1ccc(S(=O)(=O)N(CCCN(C)C)Cc2ccc3c(c2)OCO3)cc1 5.59%
Cc1nc(CC(=O)NNS(=O)(=O)c2ccc(F)c(Cl)c2)cs1 -5.91%
Clc1cccc(Cl)c1Cn1nnc(-c2cccs2)n1 -9.16%
CCOc1ccc(-n2c(N)c(C(=O)NCC3CCCO3)sc2=S)cc1 (stereo not drawn) 3.4%
Cc1cccc(NC(=O)c2ccc(S(=O)(=O)N(C)c3ccccc3)cc2)n1 2.21%
CCN(C(=O)CSc1nnnn1-c1ccc(OC)cc1)C1CCS(=O)(=O)C1 (stereo not drawn) -1.21%
O=C(Cn1cnc2c(OCc3ccccc3)ncnc21)NCCCn1ccnc1 -4.2%
CC1COC2C(O1)N(S(C)(=O)=O)CCN2S(C)(=O)=O (stereo not drawn) -8.42%
COc1ccccc1-c1sc2ccccc2c1C#CC1(O)CCCCC1 14.4%
COc1ccc(-c2n[nH]c(C)c2-c2ccccc2OC)c(O)c1 -1.09%
CN(CC(=O)NCCc1ccc(S(N)(=O)=O)cc1)CC(=O)Nc1ccc(Cl)cc1 2.8%
CN1C(=O)[C@H]2[C@@H](/C=C/c3ccccc3)N3C(=O)CN(Cc4ccc(-c5ccccc5)cc4)C(=O)[C@@]3(C)[C@H]2C1=O 6.83%
COc1ccc2sc(-c3ccc(S(C)(=O)=O)cc3)c(C#Cc3cncn3C)c2c1 -6.51%
COc1ccc(NC(=O)CNC(=O)Cn2ccc3ccccc3c2=O)c(OC)c1 -0.211%
COc1cccc(N2CC(NS(=O)(=O)c3cccs3)CC2=O)c1 (stereo not drawn) -2.66%
Cc1ccc(-c2nn(-c3ccccc3)cc2CN(Cc2ccccc2)C(=O)CCC(=O)O)o1 -11.8%
Cc1nnc(SCC(=O)Nc2ccc(S(=O)(=O)Nc3ccc(Cl)nn3)cc2)s1 0.425%
COc1cc(Cl)c(C)cc1NC(=O)CSc1nnc(CN2CCCC2)o1 -2.25%
Cc1ccc(/C=N/NC(=O)C(NC(=O)c2ccccc2)c2n[nH]c(=O)c3ccccc23)cc1 (stereo not drawn) 15%
NC[C@H](Cc1ccccc1)NCCc1cc(C(F)(F)F)cc(C(F)(F)F)c1 3.54%
CCCCn1c(N)c(N(CCOC)C(=O)COc2c(C)cccc2C)c(=O)[nH]c1=O -1.76%
CC(=O)c1nn(-c2ccc(C)cc2)cc1C(=O)c1cccc(Br)c1 7.63%
COc1ccccc1C(=O)OCC(=O)Nc1cccc(S(=O)(=O)NC2=NCCCCC2)c1 -6.85%
COc1cc(CN2CCC(C(N)=O)CC2)ccc1OCc1ccccc1 -3.96%
COc1ccccc1NS(=O)(=O)c1ccc(C)c(C(=O)NNC(=O)c2csc(N3CCOCC3)n2)c1 -8.84%
CCOc1cc(C(C(=O)NCC2CCCO2)N(C(=O)Cn2nnc3ccccc32)c2cccc(OC)c2)ccc1O (stereo not drawn) -5.33%
C=CC[C@@H](CC(=O)N[C@H](CO)Cc1ccccc1)C(=O)N[C@H](C)COC(=O)[C@@H](CC=C)Cc1ccc(F)cc1 19.7%
C=CC[C@@H](CC(=O)N[C@@H](CO)Cc1ccccc1)C(=O)N[C@H](COC(=O)[C@H](CC=C)CC(=O)OC(C)(C)C)Cc1ccccc1 7.81%
O=C(COC(=O)c1cccnc1Cl)NC12CC3CC(CC(C3)C1)C2 -0.423%
COc1ccccc1C(=O)NCC(=O)OCC(=O)NNC(=O)c1ccc(Br)cc1 -9.69%
CC(C)(C)OC(=O)C[C@@H]1C/C=C\C[C@H](CC(=O)N[C@@H](CO)Cc2ccccc2)C(=O)N[C@H](Cc2ccccc2)COC1=O -0.452%
Cc1nn(C)c(C)c1CN(C(=O)CCc1nnc(Cc2c[nH]c3ccccc23)o1)C(C)C -1.72%
CSc1ncccc1C(=O)NCC(c1ccco1)N1CCCCC1 (stereo not drawn) -0.371%
O=C(NC(=S)NC1CCSC1=O)c1ccccc1F (stereo not drawn) -7.58%
COc1ccc(CC(NC(C)=O)C(=O)N2CCN(C(=O)Nc3cccc(Cl)c3)CC2)cc1OC (stereo not drawn) 1.26%
CN1CCN(S(=O)(=O)c2cccc(C(=O)O)c2)CC1 -5.01%
Cc1nc2ccc(NC(=O)c3cccc(S(=O)(=O)N4CCOCC4)c3)cc2s1 -5.18%
C=CC[C@H](CC(=O)OC(C)(C)C)C(=O)OC[C@H]1CCCN1C(=O)[C@H](CC=C)CC(=O)N(CCO)Cc1ccccc1 1.66%
CN(c1ccccc1)S(=O)(=O)c1cc(C(=O)N2CCN(c3ncccn3)CC2)ccc1Cl 5.51%
CNS(=O)(=O)c1cccc(C(=O)OCC(=O)N2c3ccccc3NC(=O)C2(C)C)c1 4.33%
CC(C)Cn1c(SCC(=O)Nc2ccc(Cl)cc2F)nc(O)cc1=O 8.68%
c1ccc2c(CCN3CCNC[C@H]3Cc3cccc4ccccc34)cccc2c1 4.64%
CCCc1cc(=O)[nH]c(SCC(=O)Nc2ccc(S(=O)(=O)N3CCCC3)cc2)n1 4.11%
Cc1ccccc1N/C(SCc1ccc(Cl)cc1)=C(/C#N)C(N)=O 15.5%
Cc1ccc(-c2nc(-c3cccnc3)sc2CC(=O)Nc2ccc(C)c(Cl)c2)cc1 6.66%
COc1cc(OC)c(NC(=O)C2CCCN2C(=O)OCc2ccccc2)cc1Cl (stereo not drawn) 2.9%
Cc1ccc(C)c(NC(=O)c2cc(-c3cc(C)cc(C)c3O)n[nH]2)c1 -1.79%
C=CC[C@@H](CC(=O)N[C@H](CO)Cc1ccccc1)C(=O)N[C@@H](COC(=O)[C@@H](CC=C)Cc1ccc(F)cc1)Cc1c[nH]c2ccccc12 0.653%
CCN(CC)CCN(C(=O)c1cccc([N+](=O)[O-])c1)c1nc2ccc(OC)cc2s1 -1.73%
CCCCN(C(=O)C1CCC1)c1c(N)n(Cc2ccccc2)c(=O)[nH]c1=O -3.39%
COC(=O)c1nc(NC(=O)c2ccc(Cl)cc2)n[nH]1 7.09%
COc1cc(CNC2CCCC2)c(Br)cc1OCc1ccccc1 3.98%
CC1=CCC2C(=O)N(c3cccc(C(=O)NC(C)c4ccccc4)c3)C(=O)C2C1 (stereo not drawn) -6.38%
O=C(Nc1ccccc1F)c1ccc(S(=O)(=O)N2CCCCCC2)cc1 7.14%
CCN(C(=O)COC(=O)c1ccccc1O)c1cccc2ccccc12 2.66%
O=C(OCC(=O)N1CCCCC1)c1ccc(OC(F)(F)F)cc1 -7.06%
C[C@H](CO)N1C[C@H](C)[C@@H](CN(C)C(=O)Nc2ccc3c(c2)OCO3)Oc2c(cccc2N(C)C)C1=O -8.66%
COc1ccccc1-n1nnnc1SCC(=O)NC(=O)Cc1ccccc1 -1.86%
COc1ccc(NC(=O)N(C)C[C@H]2Oc3ccc(NC(=O)C4CC4)cc3C(=O)N([C@H](C)CO)C[C@@H]2C)cc1 2.07%
C#CCOCCOCCOCCNc1nc(N2CCN(C(=O)CCCCCCCCCCNC(=O)[C@H](CCCCN)n3cc(C)nn3)CC2)nc(N2CCN(C(=O)CCCCCCCCCCNC(=O)[C@H](CO)n3cc(CCCSC)nn3)CC2)n1 17.4%
COCCCNC(=O)CC1C[C@H](C(=O)N2CCCCC2)[C@@]2(CCc3ccccc3)c3[nH]c4ccccc4c3CCN2C1=O (stereo partly drawn) -3.31%
O=C(N=C1SC2CS(=O)(=O)CC2N1c1ccccc1)c1ccccc1 (stereo not drawn) 3.67%
C=CCOc1ccc(/C=C2\SC(=S)N(CCC(=O)O)C2=O)cc1 6.13%
CC1CN(C(=O)c2ccc([N+](=O)[O-])s2)CC(C)O1 (stereo not drawn) -3.39%
O=C(NCc1ccc2c(c1)OCO2)c1c(-c2ccsc2)sc2ccccc12 4.88%
COc1ccc(C(=O)NCc2ccccc2C)cc1S(=O)(=O)NC1CCCC1 2.42%
CC(C)(C)NC(=O)NC(=O)COC(=O)C1c2ccccc2Oc2ccccc21 -4.96%
Cc1[nH]c2ccccc2c1SCC(=O)Nc1nccs1 -0.0176%

inhibition, active:
C=CCC[C@H](Cc1ccc(F)cc1)C(=O)OC[C@@H](NC(=O)[C@@H](CC=C)CC(=O)N[C@H](CO)Cc1ccccc1)C(C)(C)C 41.7%
CCCCCCCCCCOC(=O)Cn1c(COc2ccc(C)cc2)[n+](C)c2ccccc21 36.3%
C=CCC[C@@H](Cc1ccc(F)cc1)C(=O)OC[C@H](Cc1c[nH]c2ccccc12)NC(=O)[C@@H](CC=C)CC(=O)N(CCO)Cc1ccccc1 41.9%
C=CCC[C@@H](Cc1ccc(F)cc1)C(=O)O[C@H](CNC(=O)[C@H](CC=C)CC(=O)N(CCO)Cc1ccccc1)c1ccccc1 48.4%
C=C(C)COc1ccc(-c2n[nH]c(C)c2-c2ccccc2)c(O)c1 28.9%
